This passage reports Potency results from PubChem BioAssay (NCATS).

Inconclusive results are not listed. The source made the active and inactive calls. Calls come from the whole dose curve; as a rule, active = well fitted cell-killing curve with a large enough effect; inconclusive = small, poorly fitted or top-dose-only effect, or effect the other way; inactive = no such curve, though single readings can be large or run the other way.

Assay [1] can be described thus: Quantitative High-Throughput drug screen in 47 multiple myeloma cell lines against the NCATS MIPE library collection: INA6_PLB cell viability assay (AID 1918965; note: nearly all actives have a fitted effect of over 55% in size). The method in brief: (§1)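 We plated 500 myeloma cells per well, pinned in MIPE 4.0 compounds, and incubated for 48 hours at 37C. ATP was then quantified with CellTiter-Glo, with DMSO and media-only wells defining 100% and 0%.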

Assay [2] is described as follows: Quantitative High-Throughput drug screen in 47 multiple myeloma cell lines against the NCATS MIPE library collection: H1112_PLB cell viability assay (AID 1918967; note: nearly all actives have a fitted effect of over 30% in size). The method in brief: (§2)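 Steps: seed 500 cells per well; pin-transfer MIPE 4.0 library; incubate 48 h at 37C, 5% CO2, humidified; add CellTiter-Glo, 5 min room temperature; read luminescence.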
A short description of assay [3]: Quantitative High-Throughput drug screen in 47 multiple myeloma cell lines against the NCATS MIPE library collection: KMS27_JCRB cell viability assay (AID 1918970). Note: nearly all actives have a fitted effect of over 30% in size. The gist of the method:
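Each line is seeded at 500 cells per well and treated with library compounds for 48 hours under 37 °C, 5% CO2. CellTiter-Glo is then added for 5 min at room temperature before median relative luminescence is recorded.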

Assay [4] in a line: Quantitative High-Throughput drug screen in 47 multiple myeloma cell lines against the NCATS MIPE library collection: KMS12PE_JCRB cell viability assay (AID 1918972). Note: nearly all actives have a fitted effect of over 30% in size. The gist of the method: as §1
The nature of assay [5]: Quantitative High-Throughput drug screen in 47 multiple myeloma cell lines against the NCATS MIPE library collection: Karpas25_ECACC cell viability assay (AID 1918968; note: nearly all actives have a fitted effect of over 35% in size). The gist of the method: as §2
A short description of assay [6]: Quantitative High-Throughput drug screen in 47 multiple myeloma cell lines against the NCATS MIPE library collection: KMS20_JCRB cell viability assay (AID 1918973). Note: nearly all actives have a fitted effect of over 45% in size. The gist of the method: as §2
Assay [7] can be described thus: Quantitative High-Throughput drug screen in 47 multiple myeloma cell lines against the NCATS MIPE library collection: KMS12BM_JCRB cell viability assay (AID 1918971). Note: nearly all actives have a fitted effect of over 35% in size. The gist of the method:
(§3)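 Luminescent ATP measurement with CellTiter-Glo gives viability, scaled between DMSO-only wells (100%) and media-only wells (0%). Cells, 500 per well, faced library compounds for 48 hours at 37C.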

Assay [8] is described as follows: Quantitative High-Throughput drug screen in 47 multiple myeloma cell lines against the NCATS MIPE library collection: KMS26_JCRB cell viability assay (AID 1918975). Note: nearly all actives have a fitted effect of over 45% in size. The method in brief:
as §3

Assay [9] in a line: Quantitative High-Throughput drug screen in 47 multiple myeloma cell lines against the NCATS MIPE library collection: KMS21BM_JCRB cell viability assay (AID 1918974). To be noted: ATP luminescence, 48 h; viability: at 45.8 µM (top of the series) unless noted. The gist of the method:
as §2

Assay [10] in a line: Quantitative High-Throughput drug screen in 47 multiple myeloma cell lines against the NCATS MIPE library collection: JJN3_DSMZ cell viability assay (AID 1918966; note: nearly all actives have a fitted effect of over 50% in size). The method in brief: as §2
Potency is the fitted concentration of half-maximal effect.

Turning to `CC=C(C)C(=O)O[C@H]1C(C)=C[C@]23C(=O)[C@@H](C=C(CO)[C@@H](O)[C@]12O)[C@H]1[C@@H](C[C@H]3C)C1(C)C`, the Potency in [1] is 0.0066 µM (active); in [2], 0.526 µM (active); in assay [3], 9.35 µM (active); in [4], 18.7 µM (active).

`NC(=O)c1ccc2nc(-c3ccc(Oc4ccc(Cl)cc4)cc3)[nH]c2c1`: the Potency in assay [1] is 0.0209 µM (active); in [5] it was 4.69 µM (active); in [4], 9.35 µM (active); in [6] it was 5.26 µM (active). In addition, in assay [2], the Potency result is “inactive”.

Turning to `Cc1cccc(Nc2nc(-c3ccncc3)cs2)c1`, the Potency is 18.7 µM (active) in assay [1], 18.7 µM (active) in assay [2], 18.7 µM (active) in assay [3] and 14.8 µM (active) in assay [4].

Regarding `CON=C(C(=O)N[C@@H]1C(=O)N2C(C(=O)OCOC(=O)C(C)(C)C)=C(C=Cc3scnc3C)CS[C@H]12)c1csc(N)n1`, in assay [1], the Potency is 18.7 µM (active). Besides, the Potency result in [2], in assay [7] and in [6] was “inactive” throughout.

On to `CO[C@H]1C(=O)[C@]2(C)[C@@H](OC)C[C@H]3OC[C@@]3(OC(C)=O)[C@H]2[C@H](OC(=O)c2ccccc2)[C@]2(O)C[C@H](OC(=O)[C@H](O)[C@@H](NC(=O)OC(C)(C)C)c3ccccc3)C(C)=C1C2(C)C`, for which the Potency entry in assay [1], in assay [2], in assay [5], in assay [7], in assay [4] and in [6] was “inactive” in each case.

Regarding `COc1cc(NC(=O)c2ccc(-c3ccc(Cl)cc3)o2)cc(OC)c1`, the Potency in assay [1] is 8.33 µM (active); in assay [2], 2.96 µM (active); in assay [5], 2.96 µM (active); in [4] it was 20.9 µM (active). For the same molecule, the Potency entry in assay [8] is “inactive”.

For `CCOC1OC(=O)C[C@H]1NC(=O)[C@@H]1CCCN1C(=O)[C@@H](NC(=O)c1ccc(N)c(Cl)c1)C(C)(C)C` (stereo partly drawn), the Potency result in assay [1], in assay [2], in assay [7] and in [8] was “inactive” throughout. The values for the Potency in [3] and in [4] were 5.26 µM (active) and 11.8 µM (active), respectively.

Turning to `O=C1Nc2ccc(Cl)cc2C(C#CC2CC2)(C(F)(F)F)O1` (stereo not drawn), the Potency in assay [1] is 20.9 µM (active); in assay [2], 23.5 µM (active); in assay [5], 20.9 µM (active); in assay [7] it was 23.5 µM (active); in assay [6] it was 20.9 µM (active); in assay [8], 23.5 µM (active).

Turning to `O=C1NC(=O)C(=Cc2ccc(-c3ccc(F)cc3)o2)S1`, the Potency entry in [1] and in assay [3] was “inactive” in each case. The Potency in assay [4] is 4.18 µM (active).

Turning to `NC(=O)[C@@H](CCC(F)(F)F)N(Cc1ccc(-c2ncon2)cc1F)S(=O)(=O)c1ccc(Cl)cc1`, the figures for the Potency in assay [1] and in [7] were 26.4 µM (active) and 18.7 µM (active), respectively. For the same molecule, the Potency entry in assay [3] and in [8] was “inactive” throughout.

For `CC(=O)OC1C(C)OC(Oc2c(-c3ccc(O)cc3)oc3cc(O)cc(O)c3c2=O)C(O)C1OC(C)=O` (stereo not drawn), the Potency in assay [1] was 9.35 µM (active); in assay [6] it was 11.8 µM (active). In addition, the Potency result in assay [2] is “inactive”.

Consider `O=c1cc(-c2cccc3c2Sc2ccccc2S3)oc(N2CCOCC2)c1`, for which the Potency in [1] is 18.7 µM (active); in assay [2] it was 20.9 µM (active); in [5], 14.8 µM (active); in [7] it was 23.5 µM (active); in assay [4], 16.6 µM (active); in [6] it was 13.2 µM (active).

For `CC(C)n1cnc2c(NCCCCCCNC(=O)OC(C)(C)C)nc(NCCO)nc21`, the Potency in assay [1] was 23.5 µM (active); in [2] it was 23.5 µM (active); in [5], 23.5 µM (active); in [7] it was 18.7 µM (active); in assay [6], 1.05 µM (active); in [8], 23.5 µM (active).

Regarding `CC(C)(C)NC(=O)Nc1cccc(Nc2ncc(F)c(NC(C)(C)CO)n2)c1`, the Potency in assay [1] was 18.7 µM (active); in assay [4], 3.32 µM (active). Further, the Potency entry in [2], in [7] and in [6] was “inactive” in each case.

For the molecule `CCN(CC)CCOc1ccc(C(=C(Cl)c2ccccc2)c2ccccc2)cc1`, the Potency result in assay [1], in assay [5] and in [7] was “inactive” throughout. The Potency in [9] was 18.7 µM (active).

For the molecule `O=c1c(-c2ccc(O)cc2)coc2cc(OC3O[C@H](CO)[C@H](O)[C@H](O)[C@H]3O)cc(O)c12` (stereo partly drawn), the Potency in [1] is 10.5 µM (active); in assay [5] it was 3.32 µM (active). Further, in assay [3], the Potency result was “inactive”.

Consider `CN(C)c1cc(NC(=O)CNC(C)(C)C)c(O)c2c1C[C@@H]1C[C@H]3[C@H](N(C)C)C(=O)C(C(N)=O)=C(O)[C@@]3(O)C(=O)C1=C2O`, for which the Potency result in [1], in assay [2], in [3], in [7], in [4] and in assay [8] was “inactive” throughout.

Regarding `N#CC(=C(N)Sc1ccccc1N)C(C#N)=C(N)Sc1ccccc1N`, the Potency in assay [1] was 16.6 µM (active); in assay [5] it was 8.33 µM (active); in [3], 18.7 µM (active); in assay [4], 23.5 µM (active); in assay [8], 1.32 µM (active). Also, the Potency entry in [7] is “inactive”.

Take `CCCCCCCCCCCC1=C(O)C(=O)C=C(O)C1=O`: the Potency in assay [1] was 2.64 µM (active); in assay [5], 2.96 µM (active); in assay [3], 0.187 µM (active); in [7], 23.5 µM (active); in assay [4], 1.18 µM (active).

With `COc1ccc(-c2cc(=O)c3c(O)cc(O)cc3o2)cc1O`, the Potency is 8.33 µM (active) in [1]; 3.72 µM (active) in assay [5]; 5.9 µM (active) in assay [4]; 4.18 µM (active) in [6]; 5.9 µM (active) in assay [8].

Consider `CC(C)OC(=O)CCCC=CC[C@@H]1[C@H](C=C[C@@H](O)COc2cccc(C(F)(F)F)c2)[C@H](O)C[C@@H]1O`, for which the Potency in assay [1] is 11.8 µM (active); in assay [2], 18.7 µM (active); in assay [5] it was 16.6 µM (active). For the same molecule, in [4], the Potency result was “inactive”.

As to `O=c1c(O)c(-c2ccc(O)cc2)oc2cc(O)cc(O)c12`, the Potency in [1] is 16.6 µM (active); in assay [2], 20.9 µM (active); in [5] it was 9.35 µM (active); in assay [4], 16.6 µM (active); in [6] it was 14.8 µM (active).

Consider `CC(C)(C)Cn1c(N)nc2ccc(-c3[nH]c(C(C)(C)C)nc3-c3ccc(F)cc3)nc21`, for which the Potency in assay [10] is 20.9 µM (active); in assay [2], 20.9 µM (active); in assay [7], 23.5 µM (active). The Potency entry in assay [3] and in [4] was “inactive” each time.

For the molecule `CN(C)Cc1cccc(N=C(c2ccccc2)c2c(O)[nH]c3cc(C(=O)N(C)C)ccc23)c1`, the Potency was 18.7 µM (active) in [1] and 16.6 µM (active) in [4].

For the molecule `CCCCCNC(=O)N1CCC(CN(Cc2ccc(Cl)cc2)Cc2ccc([N+](=O)[O-])s2)C1` (stereo not drawn), the Potency was 23.5 µM (active) in assay [10]; 20.9 µM (active) in assay [5]; 20.9 µM (active) in [3]; 23.5 µM (active) in assay [7]; 18.7 µM (active) in assay [4]; 23.5 µM (active) in [8].
